Bioassay records (PubChem)
RXFP1 agonist – agonists of human relaxin receptor RXFP1; Potency, µM (series often up to 57.5 µM), for the others: top-dose activation, hits mostly activators; Q9HBX9; HEK293T-RXFP1 cAMP TR-FRET, 30 min; response scale: percent of porcine relaxin response, buffer zero; 370,000 compounds, 0.3% hits; active = well fitted activation curve with a large enough effect; inconclusive = small, poorly fitted or top-dose-only effect; also: potency is read from the fitted curve at half-maximal effect; % is scaled to controls: 0 for no effect and ±100 for the full control effect; nearly all actives have a fitted effect of over 60% in size
Target sequence (Q9HBX9 whole entry, looked up): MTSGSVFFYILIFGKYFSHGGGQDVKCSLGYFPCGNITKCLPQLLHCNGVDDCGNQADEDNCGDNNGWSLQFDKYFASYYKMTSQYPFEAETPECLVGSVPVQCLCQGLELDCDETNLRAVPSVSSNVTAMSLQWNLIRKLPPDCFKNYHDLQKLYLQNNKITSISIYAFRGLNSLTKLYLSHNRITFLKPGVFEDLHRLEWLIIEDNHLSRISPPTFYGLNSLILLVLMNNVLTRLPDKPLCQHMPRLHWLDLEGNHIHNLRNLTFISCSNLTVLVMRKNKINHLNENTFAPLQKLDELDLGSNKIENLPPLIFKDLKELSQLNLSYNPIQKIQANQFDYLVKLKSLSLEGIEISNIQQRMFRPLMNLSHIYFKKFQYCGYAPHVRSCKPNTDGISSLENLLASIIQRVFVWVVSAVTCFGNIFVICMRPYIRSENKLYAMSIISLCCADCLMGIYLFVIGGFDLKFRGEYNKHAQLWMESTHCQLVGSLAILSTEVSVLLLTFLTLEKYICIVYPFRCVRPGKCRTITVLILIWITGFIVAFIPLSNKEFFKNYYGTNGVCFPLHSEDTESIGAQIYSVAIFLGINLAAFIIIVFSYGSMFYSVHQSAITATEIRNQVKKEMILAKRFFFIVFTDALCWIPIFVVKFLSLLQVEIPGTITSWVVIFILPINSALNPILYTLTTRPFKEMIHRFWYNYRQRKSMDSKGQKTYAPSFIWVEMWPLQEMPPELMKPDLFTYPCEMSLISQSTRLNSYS
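Agonist response is measured as cAMP accumulation in an RXFP1-transfected HEK293T line under PDE4 inhibition. Values are scaled between buffer-only and 29 nM porcine relaxin, and EC50s come from standard Hill equation fits.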
RXFP1 antagonist – antagonists of human relaxin receptor RXFP1. Q9HBX9. HEK293-RXFP1, relaxin-stimulated cAMP HTRF, 30 min; hits give low values. activity change, negative = inhibition, % at 57.5 µM. 350,000 compounds, 0.59% hits. AID 1259400;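 active = activity change of -60% or lower, but not beyond a set lower limit; inconclusive = change between -60% and -40%, or beyond the set limit; inactive = change above -40%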; also: % is scaled to controls: 0 for no effect and ±100 for the full control effect
gsp antag – gsp mutant antagonism; AID 624288; 340,000 compounds, 0.4% hits; gsp-mutant cells, cAMP HTRF, 30 min; Potency, µM (highest dose often 76.9 µM), inactives show at the highest dose activity change, negative = inhibition, usual class: inhibitors; calls by dose curve; cell line not stated here;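 also: intracellular cAMP measured with PDE inhibitor Ro 20-1724 present during compound exposure; potency is read from the fitted curve at half-maximal effect; % is scaled to controls: 0 for no effect and ±100 for the full control effect; nearly all actives have a fitted effect of over 65% in size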
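Cells in G418 medium, seeded 16-24 h, 37C; buffer exchange to DPBS + 1 mM CaCl2, 0.5 mM MgCl2, 0.05% BSA; cpds in DMSO + […] (300 uM stock), 30 min 37C; HTRF cAMP detection.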
gsp agonist – agonists of gsp mutant (McCune-Albright syndrome); gsp mutant cells, cAMP HTRF, 30 min; 340,000 compounds, 0.13% hits; Potency, µM (doses to about 76.9 µM), for the others: at the highest dose activation (cAMP increase), hits mostly activators; active = well fitted activation curve with a large enough effect; inconclusive = small, poorly fitted or top-dose-only effect, or another doubt; inactive = no such curve, though single readings can be large or run the other way; cell line not stated here;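 also: phosphodiesterase inhibitor Ro 20-1724 added with compounds to block cAMP breakdown; potency is read from the fitted curve at half-maximal effect; nearly all actives have a fitted effect of over 60% in size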
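Cells in DMEM/10% FBS with G418 were pretreated with compounds in DMSO plus […] (300 uM stock) for 30 min at 37C. cAMP was measured by HTRF (cAMP-d2 plus anti-cAMP antibody-K) after 30 min at room temperature.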
* marks the source's active call; other numbers are inactive results; u = inconclusive; x = no result given; [ ] = another dose, or the depositor's remark. Hits are enriched below; roughly 0.9% of the tested compounds scored in any of these assays.

SMILES	RXFP1 agonist	RXFP1 antagonist	gsp antag	gsp agonist
COc1cc(C(=O)NCc2nnc(SCC(=O)NCc3ccco3)o2)cc(OC)c1OC	-0.3%	-10.0	3.6%	u
CCOC(=O)c1ccc(NC(=S)NNC(=O)c2cc(-c3cccnc3)nc3ccccc23)cc1	-2.8%	-15.6	-32.5%	9.8%
Cc1ccc(NC(=O)CN2CCN(S(=O)(=O)c3ccc(C(C)C)cc3)CC2)cc1F	-1.8%	-12.3	x	x
Nc1ccc(N=Nc2ccccc2)c(N)n1	1.0%	-21.8	4.7%	x
O=C(CN1CCCCCC1)Nc1ccc(Oc2ccccc2)cc1	-0.4%	-64.0*	2.4%	14.5%
O=C1C2CC=CCC2C(=O)N1c1ccc(N2CCN(c3ccccn3)CC2)c([N+](=O)[O-])c1 (centres undefined)	1.2%	-31.2	22.4µM*	-1.1%
CNC(=O)C(C)c1ncc(C(F)(F)F)cc1Cl (centres undefined)	-0.4%	-5.8	5.1%	-9.7%[15.4 µM]
Cc1ccc2onc(CC(=O)N3CCN(c4ccc(F)cc4)CC3)c2c1	-1.3%	-10.1	x	x
CCCCCCCCCCCCCCCC[N+](C)(C)CC	0.6%	-86.8*	7.4%	x
CCOc1ccc2nc(N3CCC(C(=O)Nc4ccccc4CC)CC3)sc2c1	19.8%	-18.5	x	x
COc1cccc(CN2C(=O)C(C)N(C(=O)c3c(F)cccc3F)c3ccccc32)c1 (centres undefined)	2.6%	-2.7	35.5µM*	-19.0%
O=C(Cn1c(=O)c2cc(Cl)ccc2n2nncc12)Nc1ccccc1	8.8%	x	x	x
O/C(=C\c1nc2ccccc2nc1/C=C(\O)c1ccccc1)c1ccccc1	3.9%	-111.6*	0.1%	26.4%
COc1ccc(N(C(=O)c2ccncc2)S(=O)(=O)c2ccc(Cl)cc2)cc1	3.3%	-23.4	50.1µM*	u
COC(=O)CSc1nc2sccc2c(=O)n1-c1ccccc1	2.3%	-3.7	6.3%	-3.2%[15.4 µM]
CCC(=O)N1CCc2cc(Br)cc(S(=O)(=O)N3CCCC(C(=O)NCc4ccc(C)cc4)C3)c21 (centres undefined)	4.7%	x	x	x
Cc1cc(=O)oc2cc(O[C@@H]3SC[C@@H](O)[C@H](O)[C@H]3O)ccc12	x	7.7	x	x
COc1cccc(CNC(=O)CCCN2C(=O)CSc3c2c(C)nn3-c2ccccc2)c1OC	-2.3%	x	x	x
O=C(NCc1ccccc1)c1ccc2c(=O)n(CCCN3CCCC3=O)c(=S)[nH]c2c1	2.1%	-73.8*	-12.9%	26.9%
Cc1ccc(-c2nc3cc(N)ccc3o2)c(C)c1	17.4%	2.1	16.4%	31.6µM*
Cc1oc(-c2ccccc2)nc1CNC(=O)Nc1ccccc1	1.3%	-9.5	x	x
CCOC(=O)c1ccc(NC(=O)Nc2cc3c(cc2N2CCCC2)n(C)c(=O)n3C)cc1	0.4%	x	x	x
COc1ccc(CCOC(=O)c2ccc(N)c([N+](=O)[O-])c2)cc1	-2.3%	-66.4*	-22.2%	4.3%
CC(C(=O)NCc1ccccc1)n1cc([N+](=O)[O-])cn1 (centres undefined)	-2.5%	3.8	5.2%	1.58µM*
NC(=O)c1ccsc1NC(=O)COC(=O)/C=C/c1ccccc1	-0.2%	-68.6*	u	22.8%[15.4 µM]
SMILES	RXFP1 agonist	RXFP1 antagonist	gsp antag	gsp agonist
CCc1ccc(CNC(=O)c2cnc(N3CCCCC3)c3ccccc23)cc1	u	-39.4	x	x
O=C(Nc1ccc(N2CCCCC2)cc1)c1ccccn1	0.8%	-72.1*	-8.9%	u
C=CCn1c(=O)[nH]c2cc(C(=O)N3CCN(c4ccc(C(C)=O)cc4)CC3)ccc2c1=O	2.7%	23.9	-23.5%	-21.2%
Cc1ccc(S(=O)(=O)N2CCN(C(=O)CSC(=S)N3CCCC3)CC2)c(C)c1	2.5%	-4.3	-5.0%	-25.7%
Cc1cccc2[nH]c3c(N4CCC5(CC4)OCCO5)ncnc3c12	-0.8%	-7.5	-20.2%	-17.0%
COc1ccc(S(=O)(=O)NCc2nc(-c3ccccc3)no2)cc1	-3.6%	10.6	x	x
CN(C(=O)c1ccc2c(=O)n3c(nc2c1)CCCCC3)c1ccccc1F	2.8%	35.1	0.3%	-29.5%
Cc1ccccc1Nc1c(-c2cccnc2)nc2cccc(C)n12	0.3%	u	-10.0%	-21.5%
Cc1c(Cl)cccc1Nc1nn2c(=O)c3ccccc3nc2s1	u	-10.2	x	x
C=CCn1c(=O)[nH]c2cc(C(=O)N3CCN(c4cccc(Cl)c4)CC3)ccc2c1=O	0.0%	-5.7	31.6µM*	-42.3%
Fc1ccccc1N=C1NN=C(c2ccccc2)CS1	0.7%	-16.6	-10.4%	-9.4%[15.4 µM]
COc1ccc(C(C)=O)cc1CSc1nnc(Nc2ccccc2C)s1	-0.2%	x	11.2µM*	-46.3%
COc1cccc(C(=O)NCC(c2ccc3c(c2)OCO3)N2CCN(C)CC2)c1 (centres undefined)	0.1%	-3.3	x	x
Cc1ccc(-n2cc(CNCCCn3cccn3)c(-c3cccc(C)c3)n2)cc1	0.7%	-63.6*	1.0%	-11.7%[15.4 µM]
COc1cc(C(=O)Nc2sc3c(c2C#N)CCN(C(C)=O)C3)cc(OC)c1OC	17.3%	x	-0.4%	10µM*
COc1ccc2oc(-c3cccc(NC(=O)c4sc5c([N+](=O)[O-])cccc5c4Cl)c3)nc2c1	-2.4%	x	x	x
COc1cccc(CN2CCCN(S(=O)(=O)c3ccc(Br)cc3)CC2)c1	-0.6%	-6.1	39.8µM*	3.0%
Cc1ccc(C)c(N(C)C(=O)c2ccc3c(=O)n4c(nc3c2)CCCCC4)c1	-3.1%	-102.1*	-5.5%	-1.5%
O=C(/C=C/c1ccc(O)c([N+](=O)[O-])c1)c1ccc2ccccc2c1	-1.8%	-23.1	u	30.2%
CCCn1c(SCC(=O)N2CCc3ccccc3C2)nc2c1c(=O)n(C)c(=O)n2C	u	4.3	11.5%	31.6µM*
O=C(CN1CCCCC1)Nc1ccccc1	3.5%	-9.6	15.0%	-14.4%
Cc1ccc2nc(N/C(=N/S(=O)(=O)c3ccc(F)cc3F)c3ccccc3)sc2c1	-2.4%	-18.0	-8.8%	6.2%[15.4 µM]
O=C(COC(=O)c1ccccc1)Nc1ncc([N+](=O)[O-])s1	x	-3.4	-5.6%	-1.1%[15.4 µM]
Clc1ccccc1C(c1ccccc1)(c1ccccc1)n1ccnc1	1.5%	-93.7*	u	x
O=C(O)CCNc1cc(N2CCN(C(=O)c3ccco3)CC2)c2noc3c2c1C(=O)c1ccccc1-3	1.9%	-74.7*	u	11.3%[15.4 µM]
SMILES	RXFP1 agonist	RXFP1 antagonist	gsp antag	gsp agonist
CCOc1ccccc1C(=O)NCC(=O)NCc1ccc(S(=O)(=O)N2CCOCC2)cc1	2.1%	-12.2	-9.6%	31.6µM*
COc1ccc(CCNc2nc(C)nc3c2oc2ccccc23)cc1OC	0.8%	u	39.8µM*	11.9%
CCOC(=O)c1[nH]cnc1C(=O)Nc1ccccc1	14.2%	-4.7	x	3.0%[15.4 µM]
CCOC(=O)c1ccc(NC(=O)CCc2nc(-c3ccccc3)no2)cc1	-0.6%	-16.7	39.8µM*	-18.7%
COCCCNC(=O)c1cnn(-c2ccc(F)cc2F)c1C1CCNCC1	2.8%	x	x	x
CCOc1ccc(-c2nnc(N3CCCCC3)c3ccccc23)cc1	-0.8%	-31.9	50.1µM*	-28.6%
